ChEMBL document CHEMBL3988442, “University of Dundee, Small-Polar-MMV Screening Library” (2021)
For some of these results: Results with a measured potency or affinity are listed apart.

Columns and labels:
Design in all cases: scale not given: direction of the effect not stated beside the values
[1] = biological target: Protein translocase subunit SecA (Escherichia coli (strain K12)) (UniProt P10408); test: Assay to Identify E. coli SecA ATPase Inhibitors; assay type: functional; settings: 30 µM
Protein translocase subunit SecA (Escherichia coli (strain K12)), sequence (P10408 whole entry): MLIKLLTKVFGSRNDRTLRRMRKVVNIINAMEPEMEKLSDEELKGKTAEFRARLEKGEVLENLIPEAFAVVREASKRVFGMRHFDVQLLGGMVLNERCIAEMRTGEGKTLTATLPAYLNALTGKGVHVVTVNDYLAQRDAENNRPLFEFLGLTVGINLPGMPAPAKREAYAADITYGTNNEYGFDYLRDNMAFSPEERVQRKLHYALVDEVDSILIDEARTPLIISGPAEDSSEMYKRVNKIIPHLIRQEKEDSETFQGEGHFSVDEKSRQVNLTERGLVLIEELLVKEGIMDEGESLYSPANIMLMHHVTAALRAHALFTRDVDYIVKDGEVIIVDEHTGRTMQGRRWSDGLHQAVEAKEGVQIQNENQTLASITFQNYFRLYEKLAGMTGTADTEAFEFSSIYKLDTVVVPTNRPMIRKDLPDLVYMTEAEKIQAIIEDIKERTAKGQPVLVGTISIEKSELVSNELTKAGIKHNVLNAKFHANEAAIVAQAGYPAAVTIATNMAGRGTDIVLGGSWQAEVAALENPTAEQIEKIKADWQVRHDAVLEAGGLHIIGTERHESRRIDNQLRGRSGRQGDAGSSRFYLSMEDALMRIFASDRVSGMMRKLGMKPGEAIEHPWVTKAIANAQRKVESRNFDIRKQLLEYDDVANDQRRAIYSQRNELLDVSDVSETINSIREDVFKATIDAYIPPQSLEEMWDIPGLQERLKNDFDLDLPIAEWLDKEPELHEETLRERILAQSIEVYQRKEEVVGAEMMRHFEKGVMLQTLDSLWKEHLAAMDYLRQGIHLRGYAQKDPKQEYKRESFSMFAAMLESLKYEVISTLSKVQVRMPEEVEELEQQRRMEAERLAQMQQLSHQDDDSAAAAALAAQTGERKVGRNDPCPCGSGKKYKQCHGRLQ

[2] = biological target: T1, Ubiquitin-activating enzyme e1, putative (Leishmania donovani (strain BPK282A1)) (UniProt E9BSI1); test: Leishmania donovani Ubiquitin Activating Enzyme (LdE1); assay type: functional; settings: 30 µM
T1 sequence (whole entry): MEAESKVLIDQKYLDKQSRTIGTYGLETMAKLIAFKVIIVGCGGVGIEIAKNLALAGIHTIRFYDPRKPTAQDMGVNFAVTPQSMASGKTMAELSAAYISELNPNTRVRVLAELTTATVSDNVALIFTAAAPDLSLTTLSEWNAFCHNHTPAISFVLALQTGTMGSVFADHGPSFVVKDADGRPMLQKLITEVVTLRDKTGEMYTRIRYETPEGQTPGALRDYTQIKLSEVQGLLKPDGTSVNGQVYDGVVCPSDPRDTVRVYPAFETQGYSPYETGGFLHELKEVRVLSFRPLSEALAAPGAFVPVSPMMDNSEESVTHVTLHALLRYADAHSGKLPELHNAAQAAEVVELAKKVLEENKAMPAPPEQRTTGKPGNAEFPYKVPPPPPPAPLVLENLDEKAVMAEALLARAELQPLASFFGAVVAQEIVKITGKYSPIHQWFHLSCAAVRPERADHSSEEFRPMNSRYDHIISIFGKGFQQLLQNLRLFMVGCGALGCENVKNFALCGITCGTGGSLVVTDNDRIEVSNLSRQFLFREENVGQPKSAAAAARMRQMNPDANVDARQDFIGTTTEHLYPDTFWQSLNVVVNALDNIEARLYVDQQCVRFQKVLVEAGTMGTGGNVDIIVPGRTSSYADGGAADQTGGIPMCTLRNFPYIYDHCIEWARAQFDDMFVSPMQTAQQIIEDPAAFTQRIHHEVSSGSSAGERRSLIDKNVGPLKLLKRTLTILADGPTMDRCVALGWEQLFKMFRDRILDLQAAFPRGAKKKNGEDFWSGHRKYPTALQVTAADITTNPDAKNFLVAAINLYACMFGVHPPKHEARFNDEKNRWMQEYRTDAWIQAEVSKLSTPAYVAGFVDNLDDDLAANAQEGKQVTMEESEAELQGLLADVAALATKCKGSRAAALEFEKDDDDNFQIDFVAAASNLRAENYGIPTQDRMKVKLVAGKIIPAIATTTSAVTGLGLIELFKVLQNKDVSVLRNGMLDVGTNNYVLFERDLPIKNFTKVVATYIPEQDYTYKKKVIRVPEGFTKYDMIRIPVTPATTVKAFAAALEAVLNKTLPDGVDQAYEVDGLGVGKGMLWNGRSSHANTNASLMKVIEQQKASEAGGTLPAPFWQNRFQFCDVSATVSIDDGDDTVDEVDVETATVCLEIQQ

[3] = biological target: AMP-activated protein kinase, AMPK (Homo sapiens) (UniProt P54646+O43741+P54619+Q9UGJ0+Q9Y478+Q13131+Q9UGI9); test: AMP-dependent Kinase enzyme assay. An in vitro enzyme assay that detects ADP turnover that is directly proportional to AMPK activity. This uses naive AMPK that is activated during the assay with MK-8722; assay type: functional; settings: 30 µM
[4] = biological target: Sialic acid-binding Ig-like lectin 9 (Homo sapiens) (UniProt Q9Y336); test: Hs-Siglec9 ALPHAscreen SOP 20170721; settings: 10 µM
Sialic acid-binding Ig-like lectin 9 (Homo sapiens), sequence (Q9Y336 whole entry): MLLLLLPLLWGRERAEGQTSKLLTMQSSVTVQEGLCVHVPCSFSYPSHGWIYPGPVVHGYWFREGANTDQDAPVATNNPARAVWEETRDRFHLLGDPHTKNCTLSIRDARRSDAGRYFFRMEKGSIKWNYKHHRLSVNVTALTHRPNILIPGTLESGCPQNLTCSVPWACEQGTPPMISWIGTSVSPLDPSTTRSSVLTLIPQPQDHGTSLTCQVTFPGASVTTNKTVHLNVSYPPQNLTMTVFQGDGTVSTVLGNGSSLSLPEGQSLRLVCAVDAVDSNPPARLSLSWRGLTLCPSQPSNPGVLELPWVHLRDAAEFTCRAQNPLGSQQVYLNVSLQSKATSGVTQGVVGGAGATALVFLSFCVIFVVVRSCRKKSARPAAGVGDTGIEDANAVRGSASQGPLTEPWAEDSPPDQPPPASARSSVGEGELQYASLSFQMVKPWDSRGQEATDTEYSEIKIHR

Trypanosoma cruzi = test: Trypanosoma cruzi phosphomannomutase and mannose-1-phosphate guanylyltransferase assay; assay type: functional; settings: 10 µM
[5] = biological target: T2, Arginase-2, mitochondrial (Homo sapiens) (UniProt P78540); test: in vitro enzyme assay to detect the production of urea directly proportional to the activity of Arginase II; assay type: functional; settings: 33.3 µM; also: in the data most compounds retested in dose-response had high values
T2 sequence (whole entry): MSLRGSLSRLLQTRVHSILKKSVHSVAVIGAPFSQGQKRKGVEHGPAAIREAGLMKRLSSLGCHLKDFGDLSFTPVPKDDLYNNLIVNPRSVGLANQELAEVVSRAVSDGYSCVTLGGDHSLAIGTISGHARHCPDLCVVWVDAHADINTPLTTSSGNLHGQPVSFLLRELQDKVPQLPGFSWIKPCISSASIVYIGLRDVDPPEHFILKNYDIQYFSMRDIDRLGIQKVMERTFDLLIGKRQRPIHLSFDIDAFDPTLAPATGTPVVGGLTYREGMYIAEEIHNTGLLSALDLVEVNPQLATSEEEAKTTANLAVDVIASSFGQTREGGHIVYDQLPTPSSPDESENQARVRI

[6] = biological target: T3, Proteasome subunit beta (Trypanosoma cruzi) (UniProt O96673); test: Trypanosoma cruzi proteasome chymotrypsin-like activity (TcProtChymo) assay.; also: in the data most compounds retested in dose-response had high values; assay type: functional; settings: 9.37 µM
T3 sequence (whole entry): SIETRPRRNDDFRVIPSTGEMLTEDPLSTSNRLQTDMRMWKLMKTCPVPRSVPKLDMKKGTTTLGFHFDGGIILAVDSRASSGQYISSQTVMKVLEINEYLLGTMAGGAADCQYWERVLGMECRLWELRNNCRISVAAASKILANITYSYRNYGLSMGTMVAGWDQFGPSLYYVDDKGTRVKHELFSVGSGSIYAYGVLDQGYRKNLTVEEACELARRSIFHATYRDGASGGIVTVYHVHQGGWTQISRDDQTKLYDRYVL

Homo sapiens = organism: Homo sapiens; test: To identify inhibition of the IFN signalling (Jak-Stat) pathway via expression of an eGFP reporter gene under the control of an IFN-stimulated response element (ISRE) containing MxA promoter.; assay type: functional; settings: 30 µM
[7] = biological target: T4, Tyrosyl-tRNA synthetase, putative (Trypanosoma cruzi (strain CL Brener)) (UniProt Q4DSP6); test: Trypanosoma cruzi tyrosyl tRNA synthetase (TcYRS) _High Tyrosine SOP; assay type: functional; settings: 30 µM; also: in the data most compounds retested in dose-response had high values
T4 sequence (whole entry): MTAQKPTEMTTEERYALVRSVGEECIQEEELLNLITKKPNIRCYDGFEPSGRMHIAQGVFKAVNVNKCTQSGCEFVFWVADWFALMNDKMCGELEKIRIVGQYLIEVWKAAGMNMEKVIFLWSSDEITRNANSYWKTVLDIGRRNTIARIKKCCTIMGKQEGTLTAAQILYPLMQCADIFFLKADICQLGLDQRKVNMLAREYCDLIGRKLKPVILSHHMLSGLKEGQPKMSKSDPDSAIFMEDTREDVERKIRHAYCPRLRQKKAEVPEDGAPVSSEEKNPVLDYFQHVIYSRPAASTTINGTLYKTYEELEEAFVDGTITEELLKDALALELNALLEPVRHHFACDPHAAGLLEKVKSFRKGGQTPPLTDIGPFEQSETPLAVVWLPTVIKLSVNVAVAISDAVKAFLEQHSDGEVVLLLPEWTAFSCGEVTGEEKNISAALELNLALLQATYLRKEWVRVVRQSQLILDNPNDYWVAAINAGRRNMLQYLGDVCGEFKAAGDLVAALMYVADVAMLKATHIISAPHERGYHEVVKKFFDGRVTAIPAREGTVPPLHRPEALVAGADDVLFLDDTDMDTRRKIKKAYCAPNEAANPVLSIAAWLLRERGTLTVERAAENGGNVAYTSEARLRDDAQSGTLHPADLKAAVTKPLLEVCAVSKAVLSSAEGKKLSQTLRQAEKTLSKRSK

[8] = biological target: T4, Tyrosyl-tRNA synthetase, putative (Trypanosoma cruzi (strain CL Brener)); test: Trypanosoma cruzi tyrosyl tRNA synthetase (TcYRS) SOP; assay type: functional; settings: 30 µM
[9] = biological target: Chromo domain-containing protein 1 (Saccharomyces cerevisiae (strain ATCC 204508 / S288c) (Baker's yeast)) (UniProt P32657); test: ScCHD-1 Enzyme Inhibition Assay; assay type: functional; settings: 30 µM; also: in the data most compounds retested in dose-response had high values
Chromo domain-containing protein 1 (Saccharomyces cerevisiae (strain ATCC 204508 / S288c) (Baker's yeast)), sequence (P32657 whole entry, the tested form may be a part): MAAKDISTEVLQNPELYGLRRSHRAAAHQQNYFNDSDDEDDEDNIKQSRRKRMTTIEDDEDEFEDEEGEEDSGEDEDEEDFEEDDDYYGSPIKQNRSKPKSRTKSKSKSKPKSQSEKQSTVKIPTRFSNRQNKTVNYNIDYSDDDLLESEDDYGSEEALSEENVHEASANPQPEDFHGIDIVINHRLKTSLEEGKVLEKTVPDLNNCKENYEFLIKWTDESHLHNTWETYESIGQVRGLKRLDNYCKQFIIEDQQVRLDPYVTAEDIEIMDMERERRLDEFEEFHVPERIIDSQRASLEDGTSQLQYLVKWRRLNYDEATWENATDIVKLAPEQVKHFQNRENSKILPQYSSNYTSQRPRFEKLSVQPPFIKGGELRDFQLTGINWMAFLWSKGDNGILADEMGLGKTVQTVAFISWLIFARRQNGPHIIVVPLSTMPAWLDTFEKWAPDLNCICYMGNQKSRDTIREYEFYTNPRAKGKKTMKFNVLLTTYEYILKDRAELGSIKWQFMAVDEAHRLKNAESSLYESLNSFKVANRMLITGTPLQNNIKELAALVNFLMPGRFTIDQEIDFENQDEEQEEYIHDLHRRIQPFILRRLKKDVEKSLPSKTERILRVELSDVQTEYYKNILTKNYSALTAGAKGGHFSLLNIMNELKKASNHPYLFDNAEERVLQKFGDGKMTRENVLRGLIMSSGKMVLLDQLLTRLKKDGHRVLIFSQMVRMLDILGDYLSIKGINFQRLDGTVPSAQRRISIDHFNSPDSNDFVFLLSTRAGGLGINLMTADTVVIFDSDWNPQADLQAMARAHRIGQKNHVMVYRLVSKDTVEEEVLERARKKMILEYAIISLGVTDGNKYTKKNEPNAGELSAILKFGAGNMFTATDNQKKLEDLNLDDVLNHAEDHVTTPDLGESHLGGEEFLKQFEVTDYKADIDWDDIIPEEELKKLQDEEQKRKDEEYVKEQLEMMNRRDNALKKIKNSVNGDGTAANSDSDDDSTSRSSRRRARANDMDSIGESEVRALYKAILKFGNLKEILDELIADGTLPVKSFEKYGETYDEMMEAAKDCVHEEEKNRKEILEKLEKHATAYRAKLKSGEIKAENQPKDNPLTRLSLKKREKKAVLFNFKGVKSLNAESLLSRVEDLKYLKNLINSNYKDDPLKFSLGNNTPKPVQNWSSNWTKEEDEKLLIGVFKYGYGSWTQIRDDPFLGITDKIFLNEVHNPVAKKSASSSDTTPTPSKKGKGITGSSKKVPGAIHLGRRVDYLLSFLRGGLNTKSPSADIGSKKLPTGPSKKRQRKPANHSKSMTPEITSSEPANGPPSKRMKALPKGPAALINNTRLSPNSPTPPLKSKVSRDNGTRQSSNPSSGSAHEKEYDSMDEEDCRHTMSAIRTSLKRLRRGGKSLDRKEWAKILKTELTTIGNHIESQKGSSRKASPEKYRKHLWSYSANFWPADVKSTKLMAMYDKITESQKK

SMILES | Percent Effect [1] [%] | Percent Effect [2] [%] | Percent Effect [3] [%] | Percent Effect [4] [%] | Percent Effect (Trypanosoma cruzi) [%] | Percent Effect [5] [%] | Percent Effect [6] [%] | Percent Effect (Homo sapiens) [%] | Percent Effect [7] [%] | Percent Effect [8] [%] | Percent Effect [9] [%]
Cc1ccc(C)c(-c2csc(N)c2C#N)c1 | -2.81 | -1.33 | -2.97 | 7.24 | 0.589 | -10 | 4.99 | 14.2 | -12.7 | -12.8 | 2.05
O=S(=O)(Cc1ccccc1)N1CCCn2cnc(CN3CCCC3)c2C1 | -3.85 | 8 | 20.1 | -0.361 | -4.44 | -57.5 | 5.3 | -10 | 6.25 | -7.5 | -6.67
CSC(C)(C)CNC(=O)NC1CCN(C)CC1 | -2.43 | 5.33 | -2.46 | 7.43 | 3.21 | 15.6 | 0 | 21.1 | 4.92 | 6.17 | -2.97
Cn1ncc2c(=O)[nH]c(N3CCN(C(=O)c4ccsc4)CC3)nc21 | -5.57 | 2.7 | 2.37 | -0.0131 | -6.32 | 17.2 | 3.24 | 25 | -1.48 | -11.1 | 1.01
CC(C)COC(C)C(=O)NCc1ccc(OC(C)C)nc1 (stereo unspecified) | -1.41 | 15.6 | -0.374 | 1.85 | 2.84 | 1.9 | 11.1 | -12.7 | 8.57 | 25.9 | -24.5
NC(=O)C1CCN(Cc2cccc(NC(=O)c3ccsc3)c2)CC1 | -6.14 | 2.67 | -1.03 | 5.05 | 3.99 | -2.08 | 7.85 | 17 | 7.1 | 13.6 | -5.67
O=C(CCNC(=O)C1CCCC1)NCc1ccccc1Cn1cncn1 | -3.71 | 31.6 | 0.311 | -9.83 | -1.96 | -2.52 | 7.87 | 1.98 | 6.4 | 18.5 | 0.0492
O=C(NCc1ccccn1)N(Cc1ccc(F)cc1F)C1CC1 | -3.99 | 12.7 | 3.15 | 9.47 | -0.0944 | -1.52 | 5 | 12 | 5.42 | 13.9 | -5.13
Cc1cccc(N2CCC(NC(=O)CCCc3cccs3)CC2)n1 | -3.35 | 11 | 0.158 | 5.32 | 5.49 | 6.82 | 9.94 | 4.54 | 5.38 | 12.5 | 2.88
CCc1nc(C(=O)N2CCCC2)nn1-c1ccccc1Cl | -7.61 | 10.5 | -8.39 | 16.4 | 4.95 | 2.16 | 2.62 | 4.97 | 7.39 | 18.5 | -7.11
Cc1ccc(-c2ncc(C(=O)NCCNC(=O)C(C)C)s2)c(C)c1 | -2.93 | 5.41 | -5.86 | -1.89 | -3.87 | -2 | 2.52 | 15.8 | 4.43 | 11.1 | -8.7
